± gives the standard deviation of the averaged measurements.
Tests used:
Test in all cases: promoter activity interaction Z-score (Lux/OD deviation from empty-vector control); higher = stronger promoter induction by the compound
[1] = tested on: E. coli BW25113 acrABp lux reporter
Summary of the method: (§1)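 At 37°C, E. coli BW25113 reporter cultures in 40 µl LB Lennox in 384-well plates were read for OD600 and luminescence every 30 min for 12 h. Windows were 0–8 h for wild type and 1–9 h for deletion strains, and wells under 10% of the median growth value were removed. The score is the Z-transformed residual of growth-normalised luminescence against a control fit.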

[2] = tested on: E. coli BW25113 micFp lux reporter
Summary of the method: as §1

[3] = tested on: E. coli BW25113 ompFp lux reporter
Summary of the method: as §1

[4] = tested on: E. coli BW25113 robp lux reporter
Summary of the method: as §1

[5] = tested on: E. coli BW25113 soxSp lux reporter
Summary of the method: as §1

[6] = tested on: E. coli BW25113 tolCp lux reporter
Summary of the method: as §1

[7] = 3.1 µg/ml, genetic background: wild type
[8] = 3.1 µg/ml, genetic background: ΔmarA
[9] = 3.1 µg/ml, genetic background: Δrob
[10] = 3.1 µg/ml, genetic background: ΔsoxS
[11] = 6.1 µg/ml, genetic background: wild type
[12] = 6.1 µg/ml, genetic background: ΔmarA
[13] = 6.1 µg/ml, genetic background: Δrob
[14] = 6.1 µg/ml, genetic background: ΔsoxS
[15] = 12.2 µg/ml, genetic background: wild type
[16] = 12.2 µg/ml, genetic background: ΔmarA
[17] = 12.2 µg/ml, genetic background: Δrob
[18] = 12.2 µg/ml, genetic background: ΔsoxS
[19] = 24.5 µg/ml, genetic background: wild type
[20] = 24.5 µg/ml, genetic background: Δrob
[21] = 24.5 µg/ml, genetic background: ΔsoxS
[22] = 24.5 µg/ml, genetic background: ΔmarA
[23] = 0.0054 µg/ml, genetic background: wild type
[24] = 0.0054 µg/ml, genetic background: ΔmarA
[25] = 0.0054 µg/ml, genetic background: Δrob
[26] = 0.0054 µg/ml, genetic background: ΔsoxS
[27] = 0.011 µg/ml, genetic background: wild type
[28] = 0.011 µg/ml, genetic background: ΔmarA
[29] = 0.011 µg/ml, genetic background: Δrob
[30] = 0.011 µg/ml, genetic background: ΔsoxS
[31] = 0.022 µg/ml, genetic background: wild type
[32] = 0.022 µg/ml, genetic background: ΔmarA
[33] = 0.022 µg/ml, genetic background: Δrob
[34] = 0.022 µg/ml, genetic background: ΔsoxS
[35] = 0.044 µg/ml, genetic background: wild type

COc1ccc(C[C@H](N)C(=O)N[C@H]2[C@@H](O)[C@H](n3cnc4c(N(C)C)ncnc43)O[C@@H]2CO)cc1 [Puromycin]
promoter activity interaction Z-score [1, 7]: -0.169 ± 0.22 | promoter activity interaction Z-score [1, 8]: 0.738 ± 0.17 | promoter activity interaction Z-score [1, 9]: 0.211 ± 0.055 | promoter activity interaction Z-score [1, 10]: 0.2622 ± 0.0026 | promoter activity interaction Z-score [1, 11]: -0.104 ± 0.052 | promoter activity interaction Z-score [1, 12]: 0.582 ± 0.0062 | promoter activity interaction Z-score [1, 13]: 0.153 ± 0.24 | promoter activity interaction Z-score [1, 14]: 0.199 ± 0.57 | promoter activity interaction Z-score [1, 15]: -0.0259 ± 0.33 | promoter activity interaction Z-score [1, 16]: -0.302 ± 0.48 | promoter activity interaction Z-score [1, 17]: 0.308 ± 0.44 | promoter activity interaction Z-score [1, 18]: 0.649 ± 0.26 | promoter activity interaction Z-score [1, 19]: 3.35 ± 1.5 | promoter activity interaction Z-score [1, 20]: 3.54 | promoter activity interaction Z-score [1, 21]: 0.855 | promoter activity interaction Z-score [2, 7]: 0.0526 ± 0.12 | promoter activity interaction Z-score [2, 8]: 0.103 ± 0.069 | promoter activity interaction Z-score [2, 9]: 0.103 ± 0.15 | promoter activity interaction Z-score [2, 10]: 0.0839 ± 0.0077 | promoter activity interaction Z-score [2, 11]: 0.357 ± 0.041 | promoter activity interaction Z-score [2, 12]: 0.0213 ± 0.081 | promoter activity interaction Z-score [2, 13]: 0.102 ± 0.074 | promoter activity interaction Z-score [2, 14]: 0.145 ± 0.035 | promoter activity interaction Z-score [2, 15]: 0.699 ± 0.21 | promoter activity interaction Z-score [2, 16]: -0.00373 ± 0.096 | promoter activity interaction Z-score [2, 17]: 0.459 ± 0.3 | promoter activity interaction Z-score [2, 18]: 0.738 ± 0.034 | promoter activity interaction Z-score [2, 19]: 1.71 ± 0.31 | promoter activity interaction Z-score [2, 22]: -0.484 | promoter activity interaction Z-score [2, 20]: 0.834 ± 0.41 | promoter activity interaction Z-score [2, 21]: 1.39 ± 0.35 | promoter activity interaction Z-score [3, 7]: 0.322 ± 0.085 | promoter activity interaction Z-score [3, 8]: 1.17 ± 0.67 | promoter activity interaction Z-score [3, 9]: 0.656 ± 0.1 | promoter activity interaction Z-score [3, 10]: 0.816 ± 0.3 | promoter activity interaction Z-score [3, 11]: 0.855 ± 0.35 | promoter activity interaction Z-score [3, 12]: 1.33 ± 0.85 | promoter activity interaction Z-score [3, 13]: 0.692 ± 0.034 | promoter activity interaction Z-score [3, 14]: 0.84 ± 0.13 | promoter activity interaction Z-score [3, 15]: 0.351 ± 0.31 | promoter activity interaction Z-score [3, 16]: 0.942 ± 0.49 | promoter activity interaction Z-score [3, 17]: 0.448 ± 0.37 | promoter activity interaction Z-score [3, 18]: 1.03 ± 0.34 | promoter activity interaction Z-score [3, 19]: 0.599 ± 1.4 | promoter activity interaction Z-score [4, 7]: 0.0602 ± 0.017 | promoter activity interaction Z-score [4, 8]: 0.523 ± 0.036 | promoter activity interaction Z-score [4, 9]: 0.5595 ± 0.0042 | promoter activity interaction Z-score [4, 10]: -0.174 ± 0.69 | promoter activity interaction Z-score [4, 11]: 0.596 ± 0.45 | promoter activity interaction Z-score [4, 12]: 0.0157 ± 0.15 | promoter activity interaction Z-score [4, 13]: 0.269 ± 0.22 | promoter activity interaction Z-score [4, 14]: 0.279 ± 0.33 | promoter activity interaction Z-score [4, 15]: -0.231 ± 0.16 | promoter activity interaction Z-score [4, 16]: 0.0377 ± 0.16 | promoter activity interaction Z-score [4, 17]: -0.211 ± 0.45 | promoter activity interaction Z-score [4, 18]: 0.0544 ± 0.43 | promoter activity interaction Z-score [4, 19]: -0.191 | promoter activity interaction Z-score [4, 22]: -0.499 | promoter activity interaction Z-score [5, 7]: -0.228 ± 0.044 | promoter activity interaction Z-score [5, 8]: -0.0397 ± 0.09 | promoter activity interaction Z-score [5, 9]: 0.102 ± 0.24 | promoter activity interaction Z-score [5, 10]: 0.373 ± 0.73 | promoter activity interaction Z-score [5, 11]: -0.0604 ± 0.21 | promoter activity interaction Z-score [5, 12]: 0.0219 ± 0.021 | promoter activity interaction Z-score [5, 13]: -0.144 ± 0.099 | promoter activity interaction Z-score [5, 14]: 0.298 ± 0.46 | promoter activity interaction Z-score [5, 15]: 0.0076 ± 0.14 | promoter activity interaction Z-score [5, 16]: 0.0786 ± 0.15 | promoter activity interaction Z-score [5, 17]: 0.00948 ± 0.09 | promoter activity interaction Z-score [5, 18]: 0.315 ± 0.021 | promoter activity interaction Z-score [5, 19]: -0.0601 ± 0.063 | promoter activity interaction Z-score [5, 22]: -0.197 ± 0.049 | promoter activity interaction Z-score [5, 20]: -0.131 ± 0.33 | promoter activity interaction Z-score [5, 21]: 0.525 ± 0.4 | promoter activity interaction Z-score [6, 7]: -0.726 ± 1 | promoter activity interaction Z-score [6, 8]: -0.59 ± 0.65 | promoter activity interaction Z-score [6, 9]: -0.281 ± 0.23 | promoter activity interaction Z-score [6, 10]: 0.126 ± 0.63 | promoter activity interaction Z-score [6, 11]: -0.252 ± 0.51 | promoter activity interaction Z-score [6, 12]: -0.611 ± 0.2 | promoter activity interaction Z-score [6, 13]: -0.785 ± 0.27 | promoter activity interaction Z-score [6, 14]: -0.165 ± 0.34 | promoter activity interaction Z-score [6, 15]: -0.285 ± 0.69 | promoter activity interaction Z-score [6, 16]: 0.412 ± 0.11 | promoter activity interaction Z-score [6, 17]: -0.374 ± 0.33 | promoter activity interaction Z-score [6, 18]: -0.186 ± 0.2 | promoter activity interaction Z-score [6, 19]: 1.04 ± 0.64 | promoter activity interaction Z-score [6, 22]: 1.74 | promoter activity interaction Z-score [6, 20]: -0.0754 ± 0.73 | promoter activity interaction Z-score [6, 21]: 0.227 ± 0.79

C[C@H]1[C@H](NC(=O)/C(=N\OC(C)(C)C(=O)O)c2csc(N)n2)C(=O)N1S(=O)(=O)O [Aztreonam]
promoter activity interaction Z-score [1, 23]: -0.253 ± 0.084 | promoter activity interaction Z-score [1, 24]: -0.209 ± 1.9 | promoter activity interaction Z-score [1, 25]: -0.333 ± 0.022 | promoter activity interaction Z-score [1, 26]: -0.321 ± 0.053 | promoter activity interaction Z-score [1, 27]: 0.0466 ± 0.11 | promoter activity interaction Z-score [1, 28]: 1.29 ± 1.5 | promoter activity interaction Z-score [1, 29]: -0.509 ± 0.068 | promoter activity interaction Z-score [1, 30]: -0.163 ± 0.42 | promoter activity interaction Z-score [1, 31]: -0.332 ± 0.23 | promoter activity interaction Z-score [1, 32]: 0.66 ± 1.8 | promoter activity interaction Z-score [1, 33]: -0.535 ± 0.26 | promoter activity interaction Z-score [1, 34]: -0.424 ± 0.41 | promoter activity interaction Z-score [2, 23]: -0.16 ± 0.07 | promoter activity interaction Z-score [2, 24]: 0.09 ± 0.019 | promoter activity interaction Z-score [2, 25]: -0.0804 ± 0.089 | promoter activity interaction Z-score [2, 26]: -0.271 ± 0.15 | promoter activity interaction Z-score [2, 27]: 0.0711 ± 0.15 | promoter activity interaction Z-score [2, 28]: 0.045 ± 0.1 | promoter activity interaction Z-score [2, 29]: -0.174 ± 0.022 | promoter activity interaction Z-score [2, 30]: 0.375 ± 0.11 | promoter activity interaction Z-score [2, 31]: -0.368 ± 0.07 | promoter activity interaction Z-score [2, 32]: 0.0282 ± 0.096 | promoter activity interaction Z-score [2, 33]: -0.184 ± 0.33 | promoter activity interaction Z-score [2, 34]: -0.331 ± 0.2 | promoter activity interaction Z-score [3, 23]: 0.304 ± 0.71 | promoter activity interaction Z-score [3, 24]: 1.01 ± 0.48 | promoter activity interaction Z-score [3, 25]: 0.73 ± 0.63 | promoter activity interaction Z-score [3, 26]: -0.689 ± 0.21 | promoter activity interaction Z-score [3, 27]: 0.141 ± 0.14 | promoter activity interaction Z-score [3, 28]: 1.02 ± 0.8 | promoter activity interaction Z-score [3, 29]: -0.364 ± 0.87 | promoter activity interaction Z-score [3, 30]: 0.129 ± 0.2 | promoter activity interaction Z-score [3, 31]: -0.19 ± 0.57 | promoter activity interaction Z-score [3, 32]: 1.43 ± 0.23 | promoter activity interaction Z-score [3, 33]: -0.565 ± 1.7 | promoter activity interaction Z-score [3, 34]: -0.303 ± 0.73 | promoter activity interaction Z-score [4, 23]: -0.543 ± 0.46 | promoter activity interaction Z-score [4, 24]: 1.13 ± 0.88 | promoter activity interaction Z-score [4, 25]: -0.203 ± 0.46 | promoter activity interaction Z-score [4, 26]: -1.41 ± 0.17 | promoter activity interaction Z-score [4, 27]: 0.385 ± 0.037 | promoter activity interaction Z-score [4, 28]: 1.33 ± 2 | promoter activity interaction Z-score [4, 29]: -0.405 ± 0.69 | promoter activity interaction Z-score [4, 30]: -0.722 ± 0.24 | promoter activity interaction Z-score [4, 31]: -0.69 ± 0.072 | promoter activity interaction Z-score [4, 32]: -0.124 ± 0.43 | promoter activity interaction Z-score [4, 33]: -1.16 ± 1.2 | promoter activity interaction Z-score [4, 34]: -1.07 ± 0.27 | promoter activity interaction Z-score [5, 23]: 0.278 ± 0.064 | promoter activity interaction Z-score [5, 24]: 0.333 ± 0.11 | promoter activity interaction Z-score [5, 25]: -0.00514 ± 0.076 | promoter activity interaction Z-score [5, 26]: -0.126 ± 0.11 | promoter activity interaction Z-score [5, 27]: 0.305 ± 0.13 | promoter activity interaction Z-score [5, 28]: 0.172 ± 0.0071 | promoter activity interaction Z-score [5, 29]: -0.21 ± 0.25 | promoter activity interaction Z-score [5, 30]: 0.164 ± 0.46 | promoter activity interaction Z-score [5, 31]: 0.0318 ± 0.13 | promoter activity interaction Z-score [5, 32]: 0.1912 ± 0.0014 | promoter activity interaction Z-score [5, 33]: -0.194 ± 0.19 | promoter activity interaction Z-score [5, 34]: -0.106 ± 0.33 | promoter activity interaction Z-score [5, 35]: -0.0693 ± 0.29 | promoter activity interaction Z-score [6, 23]: -0.174 ± 0.12 | promoter activity interaction Z-score [6, 24]: 0.0726 ± 0.53 | promoter activity interaction Z-score [6, 25]: -0.67 ± 1.8 | promoter activity interaction Z-score [6, 26]: -1.94 ± 0.062 | promoter activity interaction Z-score [6, 27]: 0.647 ± 0.59 | promoter activity interaction Z-score [6, 28]: -0.497 ± 0.27 | promoter activity interaction Z-score [6, 29]: -0.241 ± 1 | promoter activity interaction Z-score [6, 30]: -0.196 ± 0.045 | promoter activity interaction Z-score [6, 31]: 0.105 ± 0.69 | promoter activity interaction Z-score [6, 32]: -0.22 ± 1.1 | promoter activity interaction Z-score [6, 33]: 1.61 ± 1 | promoter activity interaction Z-score [6, 34]: -0.251 ± 0.32 | promoter activity interaction Z-score [6, 35]: -1.04
